The list is not random: actives were taken first. Their share in the collection is about 3.5%.
FBPA Giardia inh: blocks Giardia fructose-bisphosphate aldolase activity; A8B2U2; purified Giardia FBPA; Potency, µM (titrated, usually from 59.6 µM), without a hit: top-dose activity, negative = inhibition, most hits filed as inhibitors; 290,000 tested, 0.71% active; further: on the % scale 0 is the no-effect control and ±100 the full control effect; nearly all actives have a fitted effect of over 55% in size
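40 nM FBPA preincubated 10 min at RT with compound (up to 57.5 uM final), then substrate plus GAPDH/TPI/NAD/arsenate coupling and diaphorase/resazurin added. Fluorescence read after 20 min at RT, 525/598 nm.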
RE007 growth inh: less growth of the S. pombe RE007 Vpr strain | S. pombe RE007 Vpr strain, BacTiter-Glo ATP luminescence, 24 h | Potency, µM (series often up to 92.2 µM), inactives show top-dose activity change, negative = less growth, actives largely listed as inhibitors | 360,000 tested, 0.21% active | AID 651644; active means well fitted falling curve with a large enough effect; inconclusive means small, poorly fitted or top-dose-only effect; inactive means no such curve, though single readings can be large or run the other way; further: on the % scale 0 is the no-effect control and ±100 the full control effect; nearly all actives have a fitted effect of over 50% in size
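Fission yeast strain RE007, carrying one chromosomally integrated HIV-1 vpr copy, was seeded at OD 0.01 in PMG+AL medium with 23 nL pinned compound. After 24 h at 30 °C and 99% humidity, viability was read by BacTiter-Glo luminescence.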
Tb PYK inh: inhibitors of Trypanosoma brucei pyruvate kinase. 410,000 tested, 0.12% active. Potency, µM (titrated, usually from 76.8 µM), without a hit: at the top dose activity, negative = inhibition, usual class: inhibitors. Q57TT1. TbPYK enzyme, Kinase-Glo Plus ATP luminescence, 45 min. AID 624173; further: on the % scale 0 is the no-effect control and ±100 the full control effect; nearly all actives have a fitted effect of over 50% in size
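In this concentration-response screen, enzyme-free wells defined baseline while DMSO plates tracked drift. Each reaction combined TbPYK, substrate, compound and 130 uM ADP for 45 min at room temperature. Kinase-Glo Plus luminescence gave the signal.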
Sm TGR inh: S. mansoni TGR enzyme inhibition. Q962Y6. purified TGR, DTNB reduction, TNB absorbance 405 nm. Potency, µM (doses to about 114 µM), for the others: at the top dose activity change, negative = inhibition, most hits filed as inhibitors. 360,000 tested, 3% active. AID 485364; further: on the % scale 0 is the no-effect control and ±100 the full control effect; nearly all actives have a fitted effect of over 60% in size
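First, TGR (20 nM dispensed) and NADPH were mixed with compound. Second, a 15 min room-temperature incubation followed. Third, further NADPH and then DTNB were added to start the reaction. Finally, TNB absorbance was monitored kinetically.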
LmPK inhibitor: LmPK (Leishmania mexicana) enzyme inhibition. Q27686. purified LmPK, Kinase-Glo ATP luminescence, 1 h. Potency, µM (series often up to 57.5 µM), for inactives: at the highest dose activity change, negative = inhibition, hits mostly inhibitors. 290,000 tested, 0.37% active. AID 1721; further: on the % scale 0 is the no-effect control and ±100 the full control effect
Target sequence (Q27686 whole entry, looked up): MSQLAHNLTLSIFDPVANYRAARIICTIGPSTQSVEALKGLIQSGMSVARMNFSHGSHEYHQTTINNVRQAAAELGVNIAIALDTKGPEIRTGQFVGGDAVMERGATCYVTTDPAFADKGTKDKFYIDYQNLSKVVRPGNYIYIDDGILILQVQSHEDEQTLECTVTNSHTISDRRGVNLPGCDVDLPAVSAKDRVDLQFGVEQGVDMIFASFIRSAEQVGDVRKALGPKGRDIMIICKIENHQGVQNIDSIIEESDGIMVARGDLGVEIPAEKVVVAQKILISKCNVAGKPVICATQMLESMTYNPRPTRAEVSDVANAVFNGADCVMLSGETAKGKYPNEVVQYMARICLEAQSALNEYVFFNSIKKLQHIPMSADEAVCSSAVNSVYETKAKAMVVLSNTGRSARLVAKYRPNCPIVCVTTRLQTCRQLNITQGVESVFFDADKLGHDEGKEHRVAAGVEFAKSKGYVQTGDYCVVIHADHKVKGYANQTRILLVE
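Kinase-Glo luminescence read after 1 h RT reaction of 0.1 nM LmPK with 0.5 mM PEP and 0.1 mM ADP. Activity scaled between uninhibited and enzyme-free controls.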
NS1 inh: blocks influenza NS1 protein function | 270,000 tested, 0.4% active | Potency, µM (highest dose often 46.1 µM), for the others: at the highest dose activity, positive = more growth | AID 2326; calls by dose curve; further: actives are rising curves; nearly all actives have a fitted effect of over 50% in size
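Compounds were scored for reversing the slow growth caused by influenza A NS1 in S. cerevisiae, measured by optical density at 600 nm. Assay medium contained 2% galactose at pH 6.0; NS1-free yeast of the same strain were the positive control.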
* = called active by the depositor; u = inconclusive; x = not tested or not shown; [ ] = dose if it differs, or a comment. Unless noted, the call rests on the fitted dose curve; in most records, active means well fitted curve in the direction sought with a large enough effect; inconclusive means small, poorly fitted or top-dose-only effect, or another doubt; inactive means no such curve, though single readings can be large; an effect the other way counts as inactive or inconclusive. Potency means the concentration at half of the fitted maximal effect.

SMILES	FBPA Giardia inh	RE007 growth inh	Tb PYK inh	Sm TGR inh	LmPK inhibitor	NS1 inh
O=C1Nc2ccc(NS(=O)(=O)c3cccs3)c3cccc1c23	8.89µM*	7.8%	5.6%	-4.5%	3.0%	-10.5%
CCc1ccc2oc(-c3cc(NC(=O)C(C)C)cc(C)c3O)nc2c1	x	x	-0.4%	-6.7%	x	x
O=c1[nH]c(/C=C/c2ccc(Cl)cc2Cl)c([N+](=O)[O-])c(=O)[nH]1	12.5%	0.8%	7.9%	71.9%	-0.7%	-12.6%
Cc1nnc(NC(=O)c2cc(-c3ccco3)nc3ccccc23)s1	x	x	x	7.94µM*	x	x
Cc1cc(C)cc(NC(=O)c2cc(S(=O)(=O)N3CCCC3)ccc2F)c1	x	x	-0.9%	-0.3%	x	x
O=C(NC(=S)Nc1ccc(N2CCOCC2)cc1)c1ccco1	u	x	-14.5%	39.8µM*	-4.0%	-4.2%
Cc1nn(C(C)C(=O)c2cccc(Cl)c2)c(C)c1[N+](=O)[O-] (stereo not given)	-9.8%	3.8%	-3.2%	10.7%	-6.8%	5.3%
O=c1c(-c2ccco2)[n+]([O-])c2ccccc2n1OCc1ccccc1	u	x	-1.3%	10µM*	-1.8%	10.7%
COc1ccc(F)cc1S(=O)(=O)NCC(c1ccco1)S(=O)(=O)c1ccc(F)cc1 (stereo not given)	x	x	2.6%	0.316µM*	x	x
O=C(O)CC12CC3CC(C1)CC(n1ncc(NCC4CCCO4)c(Cl)c1=O)(C3)C2 (stereo not given)	-4.3%	-17.5%	-4.8%	39.8µM*	-2.4%	1.4%
COC(=O)c1c(NC(=O)Cc2coc3cc(C)ccc23)sc2c1CCCC2	x	x	2.3%	-0.2%	x	x
Cc1ccc(CN(C)C(=O)c2cc(COc3cccc(C(F)(F)F)c3)on2)o1	-0.9%	-4.2%	u	10µM*	3.0%	-12.5%
COc1cccc([C@@H]2Oc3ccc(OC)cc3C[C@H]2OC(=O)N[C@H](C)C2CCCCC2)c1	-3.3%	x	x	x	x	x
CC1=C(C(=O)Nc2ccccc2)C(c2ccc(C(=O)O)cc2)n2ncnc2N1 (stereo not given)	x	x	-4.8%	-1.6%	x	x
CCN(CC)C(=O)CSc1nnc(-c2ccncc2)n1N	5.3%	8.4%	1.0%	0.0%	1.1%	4.3%
COc1cccc(-n2c(Cn3nc(C(F)(F)F)cc3C)n[nH]c2=S)c1	-13.0%	x	3.98µM*	15.4%	-5.7%	-8.5%
c1coc(-c2nc(-c3ccco3)c(-c3ccco3)nc2-c2ccco2)c1	u	-6.8%	-11.9%	0.708µM*	16.1%	3.0%
O=[N+]([O-])c1cc([N+](=O)[O-])c2nonc2c1Nc1ccc(O)cc1	-26.1%	7.8%	-13.2%	31.6µM*	-15.6%	25.7%
Cc1ccc(C)c(N2CCN(CCCNC(=O)c3ccc4nc(N5CCCCC5)sc4c3)CC2)c1	x	x	-4.1%	-1.8%	x	x
Cc1oc(=O)c(NC(=O)c2cccc(Cl)c2)cc1C(=O)c1ccccc1	-19.0%	14.1µM*	u	4.47µM*	-1.8%	-170.4%
CC1CC(C)(C)Nc2ccc(N=O)cc21 (stereo not given)	u	-27.1%	-2.6%	14.1µM*	-4.8%	x
O=C(NCc1ccco1)c1ccccc1-c1ccccc1	1.5%	5.5%	-17.8%	u	1.1%	9.6%
CCOC(=O)CSC1=NC(=O)/C(=C/c2ccc(Br)cc2)S1	13.5%	u	14.5%	3.16µM*	-5.6%	x
COC(=O)c1[nH]c2ccc(F)cc2c1NS(=O)(=O)c1ccc(F)c(C)c1	-2.7%	17.8%	5.4%	-9.7%	7.7%	2.4%
COc1cccc(NS(=O)(=O)c2ccc3[nH]cc(C(=O)N(C)C4CCCCC4)c(=O)c3c2)c1	x	x	3.5%	-6.0%	x	x
SMILES	FBPA Giardia inh	RE007 growth inh	Tb PYK inh	Sm TGR inh	LmPK inhibitor	NS1 inh
O=C(Nc1ccc(C(=O)N2CCC(N3CCOCC3)CC2)cc1)c1ccc(Br)o1	x	59.4%	-2.9%	31.6µM*	x	x
CC(C)CCn1nnnc1C(c1ccc(N(C)C)cc1)N1CCN(C(=O)c2ccco2)CC1 (stereo not given)	-2.7%	3.5%	0.4%	44.7µM*	0.0%	15.7%
CS(=O)(=O)c1oc(-c2ccc(F)cc2)nc1S(=O)(=O)c1ccc(Cl)cc1	x	x	5.1%	0.708µM*	x	x
CCOc1ccc2nc(NC(=O)c3ccoc3C)sc2c1	-17.1%	10µM*	u	-32.8%	12.6µM*	-47.2%
COCc1cc(C)nc2c1C(=O)NC(c1ccc(F)cc1)N2Cc1ccccc1 (stereo not given)	x	x	3.3%	17.4%	x	x
CCNC(=O)/C(=C/c1ccco1)NC(=O)/C=C/c1ccccc1	-21.5%	-2.2%	-20.0%	39.8µM*	5.2%	13.1%
Cc1nc2nc(-c3ccc(F)cc3)cn2nc1C	4.7%	x	u	39.4%	u	-0.8%
COC(=O)c1cccc(NC(=S)Nc2ccccc2Cl)c1	-18.2%	-8.9%	0.3%	22.4µM*	3.9%	-1.6%
O=C(CN1C(=O)CCSc2ccc(S(=O)(=O)N3CCCC3)cc21)Nc1cccc(Cl)c1	x	x	-2.3%	-2.2%	x	x
CCCCS(=O)(=O)c1oc(-c2ccc(F)cc2)nc1S(=O)(=O)c1ccccc1	x	x	6.9%	0.0%	x	x
Cc1cc2nc(-c3cc(NC(=O)c4cc5ccccc5o4)ccc3Cl)oc2cc1C	x	x	3.9%	-1.0%	x	x
COc1ccc(N2C(=O)/C(=C/c3cc(C)n(-c4ccc(C)cn4)c3C)C(=O)NC2=S)c(OC)c1	u	12.1%	-21.8%	u	-4.0%	7.7%
O=C1CCCN1CCC1CCN(C2CC(=O)N(Cc3ccc(N4CCCC4=O)cc3)C2=O)CC1 (stereo not given)	1.9%	u	2.1%	17.8µM*	3.0%	-8.2%
COc1ccc(/C=N/N2CCN(C3c4ccccc4-c4ccccc43)CC2)cc1OC	-5.9%	-24.9%	-3.9%	-1.8%	4.0%	16.6%
C/C=C\C=C\C(=O)N1CC2(CC(c3cccc(NC(=O)CC(c4ccccc4)c4ccccc4)c3)=NO2)C[C@H]1C(N)=O (stereo not given in full)	-9.8%	0.2%	-15.7%	7.08µM*	3.3%	15.3%
CCO[C@@H](Cc1ccc(OCCc2ccc(OS(C)(=O)=O)cc2)cc1)C(=O)O	x	x	-4.6%	x	x	x
Cc1ccccc1-c1nc(CS(=O)CC(=O)NC2CCCCC2)c(C)o1 (stereo not given)	x	-11.6%	-10.3%	39.8µM*	-0.8%	-7.5%
CCN(c1ccccc1)S(=O)(=O)c1nnc(NC(=O)CC(C)C)s1	13.1%	-4.4%	-1.9%	6.8%	1.9%	0.3%
O=C(NCCO)C(=O)NCC(c1ccc2c(c1)OCO2)N1CCOCC1 (stereo not given)	x	x	0.7%	-1.9%	x	x
Cc1ccc(C(=O)CN2CCN(c3ccccn3)CC2)c(C)c1	-7.5%	-7.6%	-3.1%	14.1µM*	-0.3%	-10.5%
